Laboratory results published in PubChem BioAssay (NCI).
The panel holds about 83,000 compounds, 20% with a hit somewhere; the sample as a whole holds those more often.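 Growth was measured after 48 h exposure to one concentration of compound in 96-well plates. Values under 10 count as active.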 Unmarked numbers belong to inactive results. Activity calls are given as the source filed them.

system: CCRF-CEM leukemia; test: NCI-60 one-dose screen, 48 h (100 = growth as untreated, 0 = no growth, -100 = all killed); conditions: 10 µM unless noted

Structure (SMILES) | growth
Cn1c(SCC(=O)c2ccc(F)cc2)nc2ccccc2c1=O | 90.3%
CN1CCN(c2ccc(Nc3nc(NCCCNS(=O)(=O)c4cccc5ccccc45)c4sccc4n3)cc2)CC1 | 7.22% (active)
CCCCCC[n+]1ccc(SCC(=O)n2ccc3ccccc32)c2ccccc21 | 77.3%
COc1ccc(-c2cc(-c3ccc(N(C)C)cc3)n3c(n2)nc2ccccc23)cc1 | 24%
CC(=O)N(O)CCCCCNC(=O)CCC(=O)N(O)CCCCCNC(=O)CCC(=O)N(O)CCCCCN(CCCCCCCCCC[P+](c1ccccc1)(c1ccccc1)c1ccccc1)CCCCCCCCCC[P+](c1ccccc1)(c1ccccc1)c1ccccc1 | 5.87% (active)
CC1=C(C)C(=O)C(Nc2ccc3c(c2)OCCO3)=C(Br)C1=O | 13.2%
COc1ccc2c(c1)C=CC1(O2)Oc2ccc(OC)cc2C=C1C (configuration not stated) | 7.74% (active)
C/C(=C(\c1ccc(O)cc1)c1ccc(OCCN2CCCCCC2)cc1)c1ccc(Cl)cc1 | 3.56% (active)
Brc1cccc(-c2cc(-c3ccc4c(c3)OC=CO4)[nH]n2)c1 | 22%
COc1ccc(C(C)=C(c2ccc(OCCN(C)C)cc2)c2ccc(OCCN(C)C)cc2)cc1 | -23.6% (active)
NS(=O)(=O)c1ccc(Nc2nc(N/N=C/c3ccc4c(c3)OCO4)nc(Nc3ccccc3)n2)cc1 | 16.3%
COc1ccc(C2c3[nH]c4ccc(Cl)cc4c3CCN2c2oc(CO)nc2C#N)cc1 (configuration not stated) | 37.3%
CCc1cc2c(cc1Cl)nc1c(=O)[nH]c(=O)nc-1n2CCOCC(C)C | 77.6%
COc1ccc(-c2c3c(cn2Cc2cccc(OC)c2)-c2oncc2CCC3)cc1 | 96.8%
COc1ccc(/C(=N\NC(N)=S)c2ccc(Cl)cc2)cc1OC | 25.6%
O=C(CSc1nnc(-c2ccc(Cl)cc2)n1-c1ccccc1)Nc1ccccc1Cl | 76.7%
COc1ccc(-c2c(C(N)=O)c(N)n(Cc3nc4ccccc4[nH]3)c(=O)c2C#N)c(OC)c1 | 107%
COc1ccc(-c2cnc(NC(=O)CCCCCCNC(=O)C(O)(O)C(F)(F)F)s2)cc1 | 18.7%
C#C[C@]1(O)CC[C@H]2[C@@H]3CC=C4c5sc(Nc6cc(C)cc(C)c6)nc5CC[C@]4(C)[C@H]3CC[C@@]21C | 10.7%
COC(=O)CNC(=O)c1cccc(-c2cc(=O)c3c(OC)c(OC)c(OC)cc3o2)c1 | 91.3%
CCC1=Cc2c(OC)cccc2OC12C=Cc1c(OC)cccc1O2 (configuration not stated) | 16.2%
Cc1ccc2c(n1)C(=O)C(Cl)=C(Nc1ccc(C#N)cc1)C2=O | 3.83% (active)
Cn1ncc2c(C(=O)c3ccc(F)cc3)nc(C(C)(C)C)nc21 | 103%
CN1c2ccccc2Sc2cc(/C=N/Nc3ccnc4cc(Cl)ccc34)ccc21 | 56.2%
COCCOc1ccc2ncc(C#Cc3cncc(C(=O)Nc4ccc(CN5CCN(C)CC5)c(C(F)(F)F)c4)c3)n2n1 | 11.7%
O=C(CCCCCCNC(=O)C(O)(O)C(F)(F)F)Nc1ncc(-c2ccccc2)s1 | 22.5%
CCCCN1C(=O)/C(=c2\sc3n(c2=O)C2C(NN=3)N(CC)C(=O)N2CC)c2cc(C)ccc21 (configuration not stated) | 94.7%

system: MOLT-4 leukemia; test: as above; conditions: 10 µM unless noted

Structure (SMILES) | growth
CC(C)=CCC[C@](C)(O)[C@H]1CC[C@]2(C)[C@@H]1CC[C@@H]1[C@@]3(C)CC[C@H](N)C(C)(C)[C@@H]3CC[C@]12C | 4.46% (active)
Cc1cc2nc(C(Cl)Cl)nc(-c3ccc(S(=O)(=O)N(C)C)cc3)n2n1 | 28.4%
CCCCCCNC(=O)Oc1ccc(/C(=C(/C)c2ccc(OC)cc2)c2ccc(OCCN3CCCCCC3)cc2)cc1 | 9.66% (active)
Cc1nc(/N=C(N)/N=C(\N)c2cccc(Br)c2)sc1C | 39.7%
O=c1nc(Nc2ccc([N+](=O)[O-])cc2O)sc2ccccc12 | 31.1%
C#CCOc1ccc(-c2csc(NC(=O)C=C)n2)cc1NS(=O)(=O)c1cccc2c(N(C)C)cccc12 | 1.79% (active)
COc1ccc(C2CC(c3cccc(OCCCCOc4cccc(C5=NOC(c6ccc(OC)cc6)C5)c4)c3)=NO2)cc1 (configuration not stated) | 92.2%
Cc1ccc(OCc2occc2C(=O)N2CCOCC2)cc1 | 109%
O=S(=O)(NCCCNc1nccc(-c2[nH]c(-c3ccccc3)nc2-c2ccc(F)c(O)c2)n1)c1cccc2ccccc12 | 31.4%
CCc1cc(OC(=O)N2CCC(N3CCCCC3)CC2)ccc1Nc1cc(-c2ccc(-n3cccn3)cc2)[nH]n1 | 18.9%
O=C(COc1ccc(/C=C2\C(=O)Nc3ccc(F)cc32)cc1)Nc1ccccc1 | 99.2%
CC1=C(C)C(=O)C(Nc2cccc(C(=O)OC(C)(C)C)c2)=CC1=O | 65%
Cn1cc(-c2nnc(N)nc2-c2c[nH]c3ccc(F)cc23)c2cc(Br)ccc21 | -21.3% (active)
Cn1c(SCC(=O)c2ccc(F)cc2)nc2ccccc2c1=O | 95.8%
CN1CCN(c2ccc(Nc3nc(NCCCNS(=O)(=O)c4cccc5ccccc45)c4sccc4n3)cc2)CC1 | -3.37% (active)
CCCCCC[n+]1ccc(SCC(=O)n2ccc3ccccc32)c2ccccc21 | 79.4%
COc1ccc(-c2cc(-c3ccc(N(C)C)cc3)n3c(n2)nc2ccccc23)cc1 | 13.8%
CC(=O)N(O)CCCCCNC(=O)CCC(=O)N(O)CCCCCNC(=O)CCC(=O)N(O)CCCCCN(CCCCCCCCCC[P+](c1ccccc1)(c1ccccc1)c1ccccc1)CCCCCCCCCC[P+](c1ccccc1)(c1ccccc1)c1ccccc1 | 8.41% (active)
CC1=C(C)C(=O)C(Nc2ccc3c(c2)OCCO3)=C(Br)C1=O | -7.79% (active)
COc1ccc2c(c1)C=CC1(O2)Oc2ccc(OC)cc2C=C1C (configuration not stated) | 9.45% (active)

Structure (SMILES) | growth
C/C(=C(\c1ccc(O)cc1)c1ccc(OCCN2CCCCCC2)cc1)c1ccc(Cl)cc1 | -21.6% (active)
Brc1cccc(-c2cc(-c3ccc4c(c3)OC=CO4)[nH]n2)c1 | 29.2%
COc1ccc(C(C)=C(c2ccc(OCCN(C)C)cc2)c2ccc(OCCN(C)C)cc2)cc1 | -37.6% (active)
NS(=O)(=O)c1ccc(Nc2nc(N/N=C/c3ccc4c(c3)OCO4)nc(Nc3ccccc3)n2)cc1 | 11.2%
COc1ccc(C2c3[nH]c4ccc(Cl)cc4c3CCN2c2oc(CO)nc2C#N)cc1 (configuration not stated) | 29.3%
CCc1cc2c(cc1Cl)nc1c(=O)[nH]c(=O)nc-1n2CCOCC(C)C | 64.1%
COc1ccc(-c2c3c(cn2Cc2cccc(OC)c2)-c2oncc2CCC3)cc1 | 98.6%
COc1ccc(/C(=N\NC(N)=S)c2ccc(Cl)cc2)cc1OC | 29.5%
O=C(CSc1nnc(-c2ccc(Cl)cc2)n1-c1ccccc1)Nc1ccccc1Cl | 85.3%
COc1ccc(-c2c(C(N)=O)c(N)n(Cc3nc4ccccc4[nH]3)c(=O)c2C#N)c(OC)c1 | 102%
COc1ccc(-c2cnc(NC(=O)CCCCCCNC(=O)C(O)(O)C(F)(F)F)s2)cc1 | 6.5% (active)
C#C[C@]1(O)CC[C@H]2[C@@H]3CC=C4c5sc(Nc6cc(C)cc(C)c6)nc5CC[C@]4(C)[C@H]3CC[C@@]21C | 0.923% (active)
COC(=O)CNC(=O)c1cccc(-c2cc(=O)c3c(OC)c(OC)c(OC)cc3o2)c1 | 99.5%
CCC1=Cc2c(OC)cccc2OC12C=Cc1c(OC)cccc1O2 (configuration not stated) | 15.8%
Cc1ccc2c(n1)C(=O)C(Cl)=C(Nc1ccc(C#N)cc1)C2=O | 7.64% (active)
Cn1ncc2c(C(=O)c3ccc(F)cc3)nc(C(C)(C)C)nc21 | 92.6%
CN1c2ccccc2Sc2cc(/C=N/Nc3ccnc4cc(Cl)ccc34)ccc21 | 82.4%
COCCOc1ccc2ncc(C#Cc3cncc(C(=O)Nc4ccc(CN5CCN(C)CC5)c(C(F)(F)F)c4)c3)n2n1 | 13.2%
O=C(CCCCCCNC(=O)C(O)(O)C(F)(F)F)Nc1ncc(-c2ccccc2)s1 | 5.09% (active)
CCCCN1C(=O)/C(=c2\sc3n(c2=O)C2C(NN=3)N(CC)C(=O)N2CC)c2cc(C)ccc21 (configuration not stated) | 91.8%
